These results are taken from PubChem BioAssay (NCI).

Some test systems named below: MOLT-4 leukemia; SR leukemia; RPMI-8226 leukemia; OVCAR-8 ovarian; OVCAR-5 ovarian; OVCAR-4 ovarian; SK-OV-3 ovarian; IGROV1 ovarian; OVCAR-3 ovarian; HS 578T breast; NCI/ADR-RES ovarian; T-47D breast; BT-549 breast; SW-620 colon; MCF7 breast; HCT-116 colon; HCC-2998 colon; KM12 colon; MDA-MB-435 melanoma.
Common to all, as to assay: NCI-60 one-dose screen, 48 h (100 = growth as untreated, 0 = no growth, -100 = all killed)
Holding throughout (conditions): 10 µM unless noted

Compounds without any hit were thinned out: in the full panel of roughly 83,000, 20% have a hit.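 Assay: single dose, 48 h. Readout: percent growth (0 = no net growth; negative = cell death). Active: <10.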 Unmarked numbers belong to inactive results. The source made the active and inactive calls.

As for `COC(=O)[C@@H](C)C[C@H](Cc1ccccc1)NC(=O)c1cccc([C@@H](C[C@H](C(C)C)N(C)C(=O)[C@@H](NC(=O)[C@H]2CCCCN2C)C(C)C)OC(C)=O)n1`, the growth was 11.5% in the experiment on MOLT-4 leukemia; 8.11% (active) with SR leukemia; 22.4% in the experiment on RPMI-8226 leukemia; 11.4% in the experiment with OVCAR-8 ovarian; 35.6% with OVCAR-5 ovarian; 38.9% with OVCAR-4 ovarian. Besides, the growth in the experiment on SK-OV-3 ovarian is 28.7%; with IGROV1 ovarian it was 26.8%; in the experiment on OVCAR-3 ovarian, -31.3% (active); with HS 578T breast it was 26.3%; in the experiment with NCI/ADR-RES ovarian, 14.6%; in the experiment on T-47D breast, 47.1%. For the same compound, the growth was -12.5% (active) in the experiment with BT-549 breast; 22% in the experiment with SW-620 colon; 21.3% with MCF7 breast; 2.54% (active) in the experiment with HCT-116 colon; 2.68% (active) with HCC-2998 colon; 7.8% (active) in the experiment on KM12 colon.

As to `Cn1cc(-c2csc(-c3cn(CCN4CCOCC4)c4ccccc34)n2)c2cccnc21`, the growth is 29.9% in the experiment with MOLT-4 leukemia; 63.6% in the experiment on SR leukemia; 29.6% in the experiment on RPMI-8226 leukemia; 29.5% in the experiment on OVCAR-8 ovarian; 95.6% in the experiment on OVCAR-5 ovarian; 64.2% with OVCAR-4 ovarian. Further, the growth is 105% with SK-OV-3 ovarian; 61.8% in the experiment with IGROV1 ovarian; 70% with OVCAR-3 ovarian; 78% with HS 578T breast; 31.4% with NCI/ADR-RES ovarian; 2.94% (active) in the experiment with T-47D breast. Besides, the growth in the experiment with BT-549 breast was 45.1%; in the experiment with MDA-MB-435 melanoma it was 65.1%; in the experiment on SW-620 colon, 83.1%; in the experiment on HCT-116 colon it was 72.9%; in the experiment with HCC-2998 colon, 99.2%; with KM12 colon, 56.5%.

`CCCCCCCC[n+]1ccc2ccccc2c1`: the growth was 58% with MOLT-4 leukemia; 47.8% in the experiment with SR leukemia; 13.8% in the experiment on RPMI-8226 leukemia; 55.7% in the experiment on OVCAR-8 ovarian; 88.5% in the experiment with OVCAR-5 ovarian; 46.4% in the experiment on OVCAR-4 ovarian. Further, the growth in the experiment on SK-OV-3 ovarian was 62.9%; with IGROV1 ovarian, 64.1%; with OVCAR-3 ovarian it was 50.2%; in the experiment on HS 578T breast, 76.1%; in the experiment with NCI/ADR-RES ovarian it was 95.6%; with T-47D breast, 27.1%. For the same compound, the growth with BT-549 breast is 32.3%; in the experiment on SW-620 colon, 75.9%; in the experiment on MCF7 breast, 41.1%; in the experiment on HCT-116 colon, 46.5%; in the experiment on HCC-2998 colon, 47.4%; in the experiment on KM12 colon it was 46.1%.

Turning to `CC12CC=CCC1CCC1C2CCC2(C)C(c3ccc(=O)oc3)CCC12O` (configuration not stated), the growth in the experiment with MOLT-4 leukemia was -15.7% (active); in the experiment on SR leukemia, -3.66% (active); in the experiment on RPMI-8226 leukemia, -9.88% (active); with OVCAR-8 ovarian, -41.8% (active); in the experiment on OVCAR-5 ovarian it was -80.6% (active); in the experiment with OVCAR-4 ovarian it was -48.1% (active). The growth was -8.44% (active) in the experiment with SK-OV-3 ovarian; -12.3% (active) in the experiment with IGROV1 ovarian; -76.8% (active) in the experiment on OVCAR-3 ovarian; -18.5% (active) with HS 578T breast; -41.1% (active) in the experiment on NCI/ADR-RES ovarian; -4.1% (active) with T-47D breast. Moreover, the growth with BT-549 breast was -65.4% (active); with MDA-MB-435 melanoma it was -89.1% (active); in the experiment on SW-620 colon, -58.9% (active); in the experiment on HCT-116 colon it was -67.1% (active); with HCC-2998 colon it was -10.9% (active); with KM12 colon, -49.5% (active).

On to `COC(=O)[C@@H](C)C[C@H](Cc1ccccc1)NC(=O)c1csc([C@@H](C[C@H](C(C)C)N(C)C(=O)[C@H](C)NC(=O)[C@H]2CCCCN2C)OC(C)=O)n1`, for which the growth in the experiment on MOLT-4 leukemia was 33.2%; in the experiment on SR leukemia it was 15.8%; with RPMI-8226 leukemia, 15.7%; with OVCAR-8 ovarian, 26.4%; in the experiment with OVCAR-5 ovarian, 63.7%; in the experiment with OVCAR-4 ovarian, 60.3%. For the same compound, the growth in the experiment with SK-OV-3 ovarian is 47.2%; with IGROV1 ovarian, 47%; in the experiment on OVCAR-3 ovarian it was -0.67% (active); with HS 578T breast, 6.45% (active); with NCI/ADR-RES ovarian it was 87.6%; with T-47D breast it was 41.9%. The growth is 47.6% in the experiment with BT-549 breast; -33% (active) in the experiment on MDA-MB-435 melanoma; 18.4% in the experiment on SW-620 colon; 33.8% in the experiment on HCC-2998 colon; 22.4% with KM12 colon.

As for `CC(=O)O[C@H]1C(=O)[C@@]2(C)[C@H]([C@H](OC(=O)c3ccccc3)[C@]3(O)C[C@H](OC(=O)[C@H](OC(=O)OC[C@H]4COC(C)(C)O4)[C@@H](NC(=O)c4ccccc4)c4ccccc4)C(C)=C1C3(C)C)[C@]1(OC(C)=O)CO[C@@H]1C[C@@H]2O`, the growth with MOLT-4 leukemia is 11.7%; in the experiment with SR leukemia it was 17.9%; in the experiment on RPMI-8226 leukemia it was 6.27% (active); in the experiment on OVCAR-8 ovarian, 15.9%; in the experiment with OVCAR-5 ovarian, 6.17% (active); with OVCAR-4 ovarian, 55.6%. Besides, the growth in the experiment with SK-OV-3 ovarian is 22.2%; in the experiment with IGROV1 ovarian it was 18.8%; in the experiment on OVCAR-3 ovarian, 6.13% (active); in the experiment with HS 578T breast, 3.36% (active); with NCI/ADR-RES ovarian it was 70.1%; with T-47D breast, 31.3%. Besides, the growth is 9.68% (active) with BT-549 breast; -73.7% (active) with MDA-MB-435 melanoma; 27.8% in the experiment on SW-620 colon; 4.97% (active) with HCT-116 colon; 1.92% (active) with HCC-2998 colon; 11.9% in the experiment with KM12 colon.

As for `CC1(C)[C@H](O)[C@H](F)C[C@@]2(C)Oc3ccc(C(=O)Nc4ccc5c(c4)NC(=O)C54CCN(CCCCC#N)CC4)cc3C[C@H]12`, the growth with MOLT-4 leukemia is -19.5% (active); in the experiment on SR leukemia, 10.4%; with RPMI-8226 leukemia, -12.6% (active); with OVCAR-8 ovarian it was 62.5%; in the experiment with OVCAR-5 ovarian it was 62.9%; in the experiment with OVCAR-4 ovarian, 64.9%. Further, the growth in the experiment with SK-OV-3 ovarian is 17.7%; in the experiment with IGROV1 ovarian, 63.2%; with OVCAR-3 ovarian it was 61.3%; with HS 578T breast, -13.3% (active); with NCI/ADR-RES ovarian, 83.4%; with T-47D breast, 38.2%. Moreover, the growth was 32.5% in the experiment on BT-549 breast; 0.683% (active) in the experiment on SW-620 colon; 27.6% with MCF7 breast; 18.5% in the experiment with HCT-116 colon; 68.5% with HCC-2998 colon; 22% in the experiment with KM12 colon.

Take `CC(=O)O[C@H](C[C@H](C(C)C)N(C)C(=O)[C@@H](NC(=O)[C@H]1CCCN1C)C(C)C)c1nc(C(=O)N[C@@H](Cc2ccccc2)C[C@H](C)C(=O)O)c(C)s1`: the growth with MOLT-4 leukemia is 18.9%; in the experiment on SR leukemia, 8.27% (active); in the experiment with RPMI-8226 leukemia, 19.8%; with OVCAR-8 ovarian, 17.9%; in the experiment with OVCAR-5 ovarian, 36.1%; in the experiment on OVCAR-4 ovarian it was 48.2%. The growth was 6.85% (active) in the experiment on SK-OV-3 ovarian; 30.2% with IGROV1 ovarian; -22.9% (active) with OVCAR-3 ovarian; 23.8% in the experiment on HS 578T breast; 5.87% (active) with NCI/ADR-RES ovarian; 50.6% in the experiment on T-47D breast. For the same compound, the growth is -22.7% (active) in the experiment on BT-549 breast; -5.47% (active) in the experiment on MDA-MB-435 melanoma; 25.1% in the experiment on SW-620 colon; 21.9% with HCC-2998 colon; 8.49% (active) with KM12 colon.
